Measurements published in paper PMC4336329 (PLoS ONE, 2015).
Hit rate of the full screen: of about 310,000 compounds, about 14,000 (4.5%) showed an effect of 50% or more. Effects have a minus sign here. For the sample, strong results were picked, then their nearest neighbours and some compounds at random.

Biological target: human ether-à-go-go-related gene (hERG) potassium channel (human, UniProt Q12809)
Experiment: primary screen, population patch clamp on CHO cells stably expressing hERG; higher = less effect of the substance
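Also: peak tail current of the secondary pulse compared with the same well before compound.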

human ether-à-go-go-related gene (hERG) potassium channel, sequence (Q12809 whole entry, looked up): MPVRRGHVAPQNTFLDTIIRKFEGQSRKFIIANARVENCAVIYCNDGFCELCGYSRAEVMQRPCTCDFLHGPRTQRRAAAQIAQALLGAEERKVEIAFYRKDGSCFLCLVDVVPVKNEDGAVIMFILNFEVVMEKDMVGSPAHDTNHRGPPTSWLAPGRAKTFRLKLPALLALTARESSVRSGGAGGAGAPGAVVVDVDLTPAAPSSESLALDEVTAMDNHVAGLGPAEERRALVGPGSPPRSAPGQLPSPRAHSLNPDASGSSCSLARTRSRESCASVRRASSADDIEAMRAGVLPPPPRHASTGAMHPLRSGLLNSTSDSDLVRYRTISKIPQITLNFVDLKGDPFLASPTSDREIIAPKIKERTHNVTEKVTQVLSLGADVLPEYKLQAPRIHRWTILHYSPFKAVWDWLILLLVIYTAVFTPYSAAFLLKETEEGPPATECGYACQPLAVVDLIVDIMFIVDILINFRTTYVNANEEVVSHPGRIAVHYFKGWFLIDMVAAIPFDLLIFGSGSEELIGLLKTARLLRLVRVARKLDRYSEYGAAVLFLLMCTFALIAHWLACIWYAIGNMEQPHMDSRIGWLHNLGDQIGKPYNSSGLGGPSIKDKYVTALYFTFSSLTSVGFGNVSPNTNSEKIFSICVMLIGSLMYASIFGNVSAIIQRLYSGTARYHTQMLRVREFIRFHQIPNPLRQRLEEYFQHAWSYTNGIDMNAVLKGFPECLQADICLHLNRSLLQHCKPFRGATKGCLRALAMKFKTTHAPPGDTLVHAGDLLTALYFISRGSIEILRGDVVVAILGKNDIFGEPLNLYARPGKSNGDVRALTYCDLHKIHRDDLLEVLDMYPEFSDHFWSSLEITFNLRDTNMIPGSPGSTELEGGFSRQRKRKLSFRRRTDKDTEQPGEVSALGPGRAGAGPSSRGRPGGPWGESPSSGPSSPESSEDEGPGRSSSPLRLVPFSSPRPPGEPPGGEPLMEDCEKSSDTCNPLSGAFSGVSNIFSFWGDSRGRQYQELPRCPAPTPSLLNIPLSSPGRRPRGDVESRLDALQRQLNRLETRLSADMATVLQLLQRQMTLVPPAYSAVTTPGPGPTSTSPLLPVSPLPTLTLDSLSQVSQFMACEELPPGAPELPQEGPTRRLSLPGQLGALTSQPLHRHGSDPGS

Structure (SMILES) | hERG current change (%, negative = inhibition) at 10uM [%]
CC(=O)Nc1ccc(C(=O)NCCc2ccccc2)cc1 | 12.9
COc1ccccc1OCc1nc(Cc2ccc(Cl)cc2)no1 | -31.4
Cc1ccc(C(CNS(=O)(=O)c2ccccc2)N2CCN(C)CC2)cc1 (centres unmarked) | -53.6
Cc1ccc(S(=O)(=O)N(Cc2ccc(Cl)cc2)c2ccccc2C(=O)O)cc1 | 12.3
O=C1CC(N2CCN(C/C=C/c3ccccc3)CC2)C(=O)N1Cc1cccs1 (centres unmarked) | -74.8
CC[C@@H](C)C(NC(=O)OC(C)(C)C)c1cn([C@@H](Cc2cc3ccccc3[nH]2)C(=O)N2CCN(C(=O)OC(C)(C)C)CC2)nn1 (some centres unmarked) | -13.4
O=C(CCCN1CCC(C(=O)c2ccc(F)cc2)CC1)c1ccc(F)cc1 | -78.5
O=C(COc1ccc(Br)cc1)N1CCCCCC1 | -22.9
COc1cccc(C(=O)/C=C/c2ccc(N3CCCCC3)c([N+](=O)[O-])c2)c1 | -3.01
COc1ccc(Cc2nnc(SCC(=O)N3CCCC3)o2)cc1 | 2.54
CC1=CC(C)(C)N(C(=O)C(C)N2C(=O)c3ccccc3C2=O)c2ccc(C)cc21 (centres unmarked) | 2.88
O=C(CN1CCN(Cc2ccccc2Cl)CC1)N/N=C/C=C/c1ccco1 | -68.5
C=CCn1c(=N)c(C(=O)NCCCOC)cc2c(=O)n3cc(C)ccc3nc21 | -57.3
COc1ccc(NC(=O)CSc2nc3ccccc3c(=O)n2CCCC(=O)NCC2CCCO2)c(OC)c1 (centres unmarked) | -33.8
O=NNc1nc2ccccc2n1Cc1ccccc1 | -1.83
Cc1cc(C)c2c(CN3CCN(Cc4ccccc4)CC3)cc(=O)oc2c1.Cl | -66.9
Cn1c(=NC(=O)C2CC2)sc2cc(F)cc(F)c21 | -12.3
Cc1ccc(NC(=O)c2cc([N+](=O)[O-])ccc2N2CCCC2)cc1 | -0.291
CCOC(=O)CSc1ccc2nnc(-c3cccnc3)n2n1 | -31
CCCCn1c(SCc2nc3ccccc3s2)nc2cc(S(N)(=O)=O)ccc21 | -37.5
CC(Sc1nc(-c2ccccc2)cc(C(F)(F)F)n1)C(=O)NCc1ccco1 (centres unmarked) | 10.2
CCC(CC)C1C(C#N)=C(N)Oc2cc(C)oc(=O)c21 (centres unmarked) | -12.7

Structure (SMILES) | hERG current change (%, negative = inhibition) at 10uM [%]
Cc1ccc(C(=O)N2CCN(c3ccc(Cl)cc3)CC2)cc1 | -61.1
CCOC(=O)N1CCN(C(=O)CCN2C(=O)COc3ccccc32)CC1 | 0.87
O=C(Cn1ncc2c3ccccc3n(Cc3cccc(Cl)c3)c2c1=O)N1CCC2(CC1)OCCO2 | -69
CS(=O)(=O)c1cccc(NC(=O)C2CCCN2S(=O)(=O)c2ccc(F)cc2)c1 (centres unmarked) | 7.77
Cc1nnc(SCc2cc(=O)[nH]c(/N=C(\N)Nc3ccccc3Sc3ccccc3)n2)s1 | -11.1
CSc1ccc(/C=N/NC(=O)c2sccc2C)cc1 | 15.4
O=C(Nc1ccc(Cl)cn1)c1ccc(Br)c(S(=O)(=O)N2CCCCC2)c1 | 18.7
CC(NC(=O)CCC(=O)NCc1ccc(F)cc1)c1ccccc1 (centres unmarked) | 13.3
Cc1cc(C)c(S(=O)(=O)c2ccccc2)c(=O)[nH]1 | 20.6
O=C1CSC(c2ccc([N+](=O)[O-])cc2)N1Cc1ccccc1 (centres unmarked) | -48.8
CCOC(=O)Cc1csc(SCC(=O)c2c(N)n(CC(C)C)c(=O)n(C)c2=O)n1 | -2.23
CCCCCC(=O)Nc1ccc(N2CCN(CC)CC2)c(Cl)c1 | -71.5
COc1ccccc1CCCNC(=O)C1CCC(=O)N(CCc2cccc(F)c2)C1 (centres unmarked) | -19.1
O=c1c(Cl)c(N2CCN(S(=O)(=O)c3ccc(F)cc3)CC2)cnn1-c1cccc(Cl)c1 | -29.4
O=C(CCC(=O)N1CCN(S(=O)(=O)c2ccc(Cl)cc2)CC1)NCc1ccccc1 | -14.8
COc1cc(CN2CCC(CO)(CCOc3ccccc3)CC2)cc(OC)c1OC | -38.3
COc1ccc(N2CCN(C(=O)c3ccc(-n4nc(C)cc4C)cc3)CC2)cc1 | -19.4
Cc1ccc(NS(=O)(=O)c2cccs2)c(C)c1 | -2.42
CCCNC(=O)c1cc2ccccc2c(=O)o1 | 10.8
CCn1c(SCc2nc(-c3ccccc3)no2)nc2ccccc21 | -24.6
COC(=O)c1ccc(NC(=S)N(Cc2cccnc2)Cc2ccco2)cc1 | -29.1
CC(C)(C)NS(=O)(=O)c1cc(C(=O)Nc2sccc2C#N)ccc1Cl | 4.98
